According to PubChem BioAssay (Tox21):
Results filed as inconclusive are left out. Activity calls are given as the source filed them. Unless noted, calls come from the whole dose curve; as a rule, active = well fitted curve in the direction sought with a large enough effect in the repeat runs; inconclusive = weak or mixed curves; inactive = no such curve, though single readings can be large; an effect the other way counts as inactive or inconclusive.

What was measured:
[1] = qHTS RealTime-Glo MT Cell Viability Assay in HEK293 cells - 0 hour (AID 1224880); note: top concentration of the series differs between compounds; nearly all actives have a fitted effect of over 45% in size
Method in brief: (§1)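 HEK293 cells mixed with RealTime-Glo reagents (NanoLuc plus cell-permeant prosubstrate) at 600 cells/well, preincubated 5 h at 37 C/5% CO2, then given 23 nL compound in DMSO. Nonlytic luminescence from viable cells was read at 0, 8, 16, 24, 32 and 40 h.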

[2] = A CellTox Green Cytotoxicity Assay to monitor cytotoxicity in HEK293 cells - 32 hour (AID 1224881); note: nearly all actives have a fitted effect of over 40% in size
Method in brief: (§2)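 HEK293 cells premixed with CellTox Green dye were seeded at 600 cells/well and left 5 h at 37 C/5% CO2 before pin transfer of 23 nL compound in DMSO. Fluorescence from dye bound to dead-cell DNA was read during 40 h treatment.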

[3] = A CellTox Green Cytotoxicity Assay to monitor cytotoxicity in HepG2 cells - 0 hour (AID 1224882); note: nearly all actives have a fitted effect of over 35% in size
Method in brief: (§3)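 HepG2 cells were seeded together with the CellTox Green dye at 600 cells/well, left 5 h at 37 C/5% CO2, then given compounds in DMSO. Fluorescence from dye bound to dead-cell DNA was read repeatedly over 40 h of treatment at 37 C.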

[4] = A CellTox Green Cytotoxicity Assay to monitor cytotoxicity in HepG2 cells - 32 hour (AID 1224883); note: nearly all actives have a fitted effect of over 50% in size
Method in brief: as §3

[5] = A CellTox Green Cytotoxicity Assay to monitor cytotoxicity in HEK293 cells - 8 hour (AID 1224884); note: nearly all actives have a fitted effect of over 35% in size
Method in brief: as §2

[6] = qHTS RealTime-Glo MT Cell Viability Assay in HepG2 cells - 16 hour (AID 1224885); note: nearly all actives have a fitted effect of over 50% in size
Method in brief: (§4)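 Cell number in HepG2 cultures estimated from NanoLuc luminescence generated by metabolic reduction of a prosubstrate by living cells. The homogeneous, nonlytic format allowed repeated reads at 0, 8, 16, 24, 32 and 40 h of compound exposure.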

[7] = qHTS RealTime-Glo MT Cell Viability Assay in HEK293 cells - 24 hour (AID 1224886); note: top concentration of the series differs between compounds; nearly all actives have a fitted effect of over 50% in size
Method in brief: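 Homogeneous bioluminescent viability format in HEK293 cells (600 cells/well). Following 5 h at 37 C/5% CO2, 23 nL compound was pintooled; the signal was measured repeatedly during 40 h incubation.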

[8] = qHTS RealTime-Glo MT Cell Viability Assay in HEK293 cells - 8 hour (AID 1224887); note: top concentration of the series differs between compounds; nearly all actives have a fitted effect of over 50% in size
Method in brief: as §1

[9] = A CellTox Green Cytotoxicity Assay to monitor cytotoxicity in HEK293 cells - 16 hour (AID 1224888); note: nearly all actives have a fitted effect of over 35% in size
Method in brief: as §2

[10] = qHTS RealTime-Glo MT Cell Viability Assay in HepG2 cells - 0 hour (AID 1224889); note: nearly all actives have a fitted effect of over 50% in size
Method in brief: as §4

[11] = A CellTox Green Cytotoxicity Assay to monitor cytotoxicity in HepG2 cells - 8 hour (AID 1224890); note: nearly all actives have a fitted effect of over 45% in size
Method in brief: as §3

[12] = qHTS assay to identify small molecule antagonists of the estrogen receptor alpha (ER-alpha) signaling pathway using the BG1 cell line in the presence of 0.1 nM 17-beta-estradiol - cell viability counter screen (AID 1259241); note: nearly all actives have a fitted effect of over 40% in size
Method in brief: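 VM7Luc4E2, 4,000 cells/well, phenol red-free medium + 10% charcoal-stripped FBS; 24 hr plating; cpd + 0.1 nM E2 final, 22 hr 37C/5% CO2; CellTiter-Fluor 30 min, fluorescence.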

[13] = qHTS assay to identify small molecule antagonists of the androgen receptor (AR) signaling pathway using the MDA cell line in the presence of 0.5 nM R1881 - cell viability counter screen (AID 1259242); note: nearly all actives have a fitted effect of over 45% in size
Method in brief: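 MDA-kb2 cells (human breast carcinoma, stably carrying MMTV-luciferase reporter) were exposed to compounds with 0.5 nM R1881 (final) for 16 hr at 37C, 0% CO2; viability then read as live-cell protease fluorescence (CellTiter-Fluor, 30 min) in the same wells.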

[14] = qHTS assay to identify small molecule HDAC inhibitors (AID 1259364); note: top concentration of the series differs between compounds; nearly all actives have a fitted effect of over 45% in size
Method in brief: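 Wild-type HCT-116 cells were plated overnight, exposed to compounds for 2 h at 37 °C, then given HDAC-Glo class I/II luminogenic reagent for 30 min at room temperature before luminescence was read.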

[15] = qHTS assay to identify small molecule agonists of the sonic hedgehog signaling (Shh) pathway - cell viability counter screen (AID 1259366); note: nearly all actives have a fitted effect of over 50% in size
Method in brief: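 Cytotoxicity counter screen run in the same wells as the Shh reporter assay. NIH/3T3 cells carrying a Gli1 response element–driven luciferase were treated with DMSO-dissolved compounds for 24hr, and live-cell protease activity was measured with CellTiter-Fluor.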

[16] = qHTS assay to identify small molecule antagonists of the sonic hedgehog signaling (Shh) pathway - cell viability counter screen (AID 1259367); note: nearly all actives have a fitted effect of over 55% in size
Method in brief: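 Using CellTiter-Fluor, viability of Gli1-Luc reporter 3T3 cells is read by fluorescence in the wells used for the Shh luciferase assay. Treatment lasts 23 hr with conditioned medium, then reagent 1 hr at 37C.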

[17] = target: Estrogen receptor (Homo sapiens) (UniProt P03372); assay: qHTS assay to identify small molecule antagonists of the estrogen receptor alpha (ER-alpha) signaling pathway using the BG1 cell line in the presence of 0.1 nM 17-beta-estradiol (AID 1259244); note: nearly all actives have a fitted effect of over 50% in size
Estrogen receptor (Homo sapiens), sequence (P03372 whole entry, looked up): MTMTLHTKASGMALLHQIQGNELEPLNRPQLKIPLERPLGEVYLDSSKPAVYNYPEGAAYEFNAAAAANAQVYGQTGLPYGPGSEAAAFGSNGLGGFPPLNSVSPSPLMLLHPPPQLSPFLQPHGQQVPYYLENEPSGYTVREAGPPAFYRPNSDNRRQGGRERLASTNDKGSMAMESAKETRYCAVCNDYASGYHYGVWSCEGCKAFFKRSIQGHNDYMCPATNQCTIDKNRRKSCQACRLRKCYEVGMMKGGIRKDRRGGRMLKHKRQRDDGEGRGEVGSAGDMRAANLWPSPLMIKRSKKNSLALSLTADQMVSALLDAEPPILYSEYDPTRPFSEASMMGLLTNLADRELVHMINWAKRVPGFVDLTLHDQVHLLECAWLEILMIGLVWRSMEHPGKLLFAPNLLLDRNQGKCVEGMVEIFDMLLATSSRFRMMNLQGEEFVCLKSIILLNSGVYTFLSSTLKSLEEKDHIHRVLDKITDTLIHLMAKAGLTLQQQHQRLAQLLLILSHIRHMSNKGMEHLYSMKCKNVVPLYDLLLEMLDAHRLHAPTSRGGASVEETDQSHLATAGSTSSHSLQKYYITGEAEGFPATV
Method in brief: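 VM7Luc4E2 cells (endogenous full-length ER-alpha, stable 4xERE-luciferase) were grown 5 days in phenol red-free medium with charcoal-stripped FBS, then exposed 22 h at 37C to compounds plus 0.1 nM (final) 17beta-estradiol; ONE-Glo luminescence read-out.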

[18] = qHTS assay to identify small molecule HDAC inhibitors - cell viability counter screen (AID 1259365)
Method in brief: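 Luminescence from CellTiter-Glo, developed 30min at room temperature, reports viability of wild-type HCT-116 cells treated 2hr with compounds at 37 C and 5% CO2 after overnight plating.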

[19] = qHTS assay to identify small molecule phospholipidosis (PLD) inducers (AID 1259344; active = well fitted curve in the direction sought with a large enough effect; an effect the other way counts as inactive or inconclusive)
Method in brief: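 Fluorescent phospholipid staining (LipidTOX Red) measured by automated microscopy in fixed HepG2 cells after 24 h treatment; nuclei counterstained with Hoechst 33342; amiodarone as reference inducer.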

Measured: Potency

C=CC(=O)OCCCCCC
not listed: [17] | [18] | [19]
inactive: all other assays above

CCCCCCC(=O)OCC
not listed: [14] | [19]
inactive: all other assays above

CCOC(=O)[C@H](CCc1ccccc1)N[C@@H](C)C(=O)N1CCC[C@H]1C(=O)O
not listed: [17]
inactive: all other assays above

CNC(=O)c1c(I)c(NC(=O)CCCCC(=O)Nc2c(I)c(C(=O)O)c(I)c(C(=O)NC)c2I)c(I)c(C(=O)O)c1I
not listed: [17] | [19]
inactive: all other assays above

C#CC(O)CCCCC (stereo unspecified)
not listed: [17] | [19]
inactive: all other assays above

CN(C)N=Nc1ccccc1
not listed: [17] | [18] | [19]
inactive: all other assays above

O=C(O)C1CCC1
not listed: [14] | [19]
inactive: all other assays above

O=C(O)c1ccccc1-c1ccc(C(F)(F)F)cc1
not listed: [17]
inactive: all other assays above

OCC(O)[C@@H](O)[C@H](O)[C@H](O)CO[C@H]1O[C@H](CO)[C@@H](O)[C@H](O)[C@H]1O (stereo partly specified)
not listed: [17] | [19]
inactive: all other assays above

COCc1ccc(COC)cc1
not listed: [15] | [19]
inactive: all other assays above

CCCCCCCCCCCCCCC
not listed: [17] | [19]
inactive: all other assays above

OCC(CO)(CO)COCC(CO)(CO)CO
not listed: [14] | [18] | [19]
inactive: all other assays above

Cc1ccccc1Br
not listed: [15] | [17] | [19]
inactive: all other assays above

CO
not listed: [17]
inactive: all other assays above

CCCCCCCCCCC1CO1 (stereo unspecified)
not listed: [17] | [19]
inactive: all other assays above

Cc1ccc(Nc2ccc(O)c3c2C(=O)c2ccccc2C3=O)cc1
not listed: [18] | [19]
inactive: all other assays above
